Data as given in PubChem BioAssay (Tox21).
Inconclusive results are not listed. A number with no mark means an inactive call. The source made the active and inactive calls. Unless noted, the call rests on the fitted dose curve.

biological target: Beta-2 adrenergic receptor (Homo sapiens) (UniProt P07550); assay: Adrenergic beta2 receptor (ADRB2) small molecule agonists, cell-based qHTS assay (AID 1963593); details: CHO-ADRB2 cells, cAMP HTRF, 30 min; series mostly up to 92.4 µM; activation: at the top concentration;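 further: CHO cells stably overexpressing human ADRB2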
Sequence (P07550 whole entry, looked up): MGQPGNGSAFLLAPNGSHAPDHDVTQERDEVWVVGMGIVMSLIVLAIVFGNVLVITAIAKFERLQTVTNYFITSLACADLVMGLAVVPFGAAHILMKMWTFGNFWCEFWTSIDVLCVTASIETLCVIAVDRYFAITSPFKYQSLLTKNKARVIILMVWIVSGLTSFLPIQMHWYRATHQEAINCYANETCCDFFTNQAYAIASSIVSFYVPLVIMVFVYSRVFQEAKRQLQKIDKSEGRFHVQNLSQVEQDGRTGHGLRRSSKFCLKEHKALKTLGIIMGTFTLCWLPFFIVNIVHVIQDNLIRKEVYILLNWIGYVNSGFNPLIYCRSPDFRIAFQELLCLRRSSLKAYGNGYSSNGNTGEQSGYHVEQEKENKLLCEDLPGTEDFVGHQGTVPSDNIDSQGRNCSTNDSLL
Method in brief: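 CHO cells stably over-expressing ADRB2 were plated overnight at 37C, then dosed with compounds plus a stimulation mix containing 100uM IBMX and 25uM Ro-20-1724 for 0.5hr at room temperature. cAMP was measured by HTRF competition, 1hr.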
On the % scale 0 is the no-effect control and ±100 the full control effect.

SMILES | activation | Potency
Nc1nc(=O)n([C@@H]2O[C@H](CO)[C@@H](O)[C@@H]2F)cc1I | 3.93% [at 42.5 µM] | –
Cc1cc(C)cc(O)c1 | 17.2% | –
COc1cc(C(=O)N2CCOCC2)cc(OC)c1OC | 17.9% [at 42.5 µM] | –
CCCO | 4.53% | –
CC12CCC(C1)C(C)(C)C2O (configuration not stated) | 26% | –
[O]=[Zr] | 23.4% | –
C1CCC(SSC2CCCCC2)CC1 | 2.74% | –
CCCC[C@H]1CN(CC2CCOCC2)C(=O)OC12CCN(C1(C)CCN(C(=O)c3c(C)ncnc3C)CC1)CC2 | -11.5% | –
Cc1ccccc1S(=O)(=O)O | 15.8% | –
NC(=O)c1ccc(N)cc1 | 21.1% | –
FC(F)(F)C(Cl)Br (configuration not stated) | – | inactive
CCCCCCCCSCCO | 14.6% | –
Cc1ccccc1C(N)=O | -0.17% | –
CC12CC3CC(C)(C1)CC(N)(C3)C2 | 17.4% [at 42.5 µM] | –
O[C@@H]([C@H](O)[C@H](O)CBr)[C@H](O)CBr | 1.59% | –
CCOc1ccc(N)c([N+](=O)[O-])c1 | -24.5% | –
CC(=O)NCc1c(I)c(NC(C)=O)c(I)c(C(=O)O)c1I | -4.41% [at 42.5 µM] | –
Nc1cc([N+](=O)[O-])ccc1Cl | 20.2% | –
Cc1c(C(=O)c2c[nH]n(C)c2=O)ccc(S(C)(=O)=O)c1C1=NOCC1 | -17.2% [at 42.5 µM] | –
CC(C[N+](C)(C)C)OC(N)=O (configuration not stated) | 2.13% [at 42.5 µM] | –

SMILES | activation | Potency
O=S(=O)(O)c1ccccc1O | -29.3% | –
Cc1cccc(N(C)C)c1 | -0.641% | –
OCC1CCC(CO)CC1 (configuration not stated) | 1.83% | –
C=CCOC(=O)CCCCCC | 22.9% | –
CCN(CC)S(=O)(=O)c1ccc(C(=O)O)cc1 | 4.49% [at 42.5 µM] | –
NNS(=O)(=O)c1ccc(Oc2ccc(S(=O)(=O)NN)cc2)cc1 | 7.88% | –
O=Cc1ccc(C(=O)O)cc1 | -19.3% | –
COCCOCCOCCOCCOC | -21.5% | –
C=C(C)[C@H]1CC=C(C)CC1 | -7.7% | –
CC(C)C1CCC(O)CC1 (configuration not stated) | 16.3% | –
C=CC(C)(CCC=C(C)C)OC(=O)CC (configuration not stated) | -38.2% | –
[O-][n+]1ccc(Cl)cc1 | 7.78% | –
CC(C)CCO | 14.1% | –
O=C(O)CCS | 23.8% | –
Cc1cc(C)c(N=Nc2c(O)c(S(=O)(=O)O)cc3cc(S(=O)(=O)O)ccc23)cc1C | -2.26% [at 8.39 µM] | –
Cc1ccc(Nc2ccc(O)c3c2C(=O)c2ccccc2C3=O)cc1 | 3.46% | –
C1=COCCC1 | 11.4% | –
NCCNCCN | 2.04% | –
CC(=O)N1C[C@H](O)C[C@H]1C(=O)O | 1.34% [at 42.5 µM] | –

biological target: D(2) dopamine receptor (Homo sapiens) (UniProt P14416); assay: Dopamine D2 receptor (DRD2) small molecule agonists, cell-based qHTS assay (AID 1963594); details: HEK293-DRD2 cAMP HTRF, agonist mode, 30 min; series mostly up to 92.4 µM; activation: at the top concentration; further: nearly all actives have a fitted effect of over 35% in size
Sequence (P14416 whole entry, looked up): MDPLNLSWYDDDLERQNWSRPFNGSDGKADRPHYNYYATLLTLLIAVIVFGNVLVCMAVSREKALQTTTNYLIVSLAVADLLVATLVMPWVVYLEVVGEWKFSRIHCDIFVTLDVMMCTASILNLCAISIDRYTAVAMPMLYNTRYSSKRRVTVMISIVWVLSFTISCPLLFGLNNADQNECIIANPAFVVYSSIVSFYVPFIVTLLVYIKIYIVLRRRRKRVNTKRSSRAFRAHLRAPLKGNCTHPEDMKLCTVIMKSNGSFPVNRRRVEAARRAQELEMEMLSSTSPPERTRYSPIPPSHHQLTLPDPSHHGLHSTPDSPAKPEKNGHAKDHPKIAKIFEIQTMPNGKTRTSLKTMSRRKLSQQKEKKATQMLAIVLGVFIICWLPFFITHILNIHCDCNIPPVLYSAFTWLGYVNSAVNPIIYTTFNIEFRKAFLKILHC
Method in brief: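 HEK293 cells stably expressing DRD2 were cultured 24 h at 37 C, then given Ro20-1724 (0.1 mM final) and compounds for 10 min at room temperature. NKH477 (200nM) was then added for 30 min. cAMP was read by HTRF.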

SMILES | activation | Potency
Nc1nc(=O)n([C@@H]2O[C@H](CO)[C@@H](O)[C@@H]2F)cc1I | 0.754% [at 42.5 µM] | –
COc1cc(C(=O)N2CCOCC2)cc(OC)c1OC | -5.58% [at 42.5 µM] | –
CCCO | -2.8% | –
[O]=[Zr] | -1.35% | –
CCCC[C@H]1CN(CC2CCOCC2)C(=O)OC12CCN(C1(C)CCN(C(=O)c3c(C)ncnc3C)CC1)CC2 | 4.31% | –
NC(=O)c1ccc(N)cc1 | -2.21% | –
FC(F)(F)C(Cl)Br (configuration not stated) | – | inactive
CCCCCCCCSCCO | 3.45% | –
Cc1ccccc1C(N)=O | -2.62% | –
O[C@@H]([C@H](O)[C@H](O)CBr)[C@H](O)CBr | -1.83% | –
CCOc1ccc(N)c([N+](=O)[O-])c1 | 12.9% | –
CC(=O)NCc1c(I)c(NC(C)=O)c(I)c(C(=O)O)c1I | 11.1% [at 42.5 µM] | –
Nc1cc([N+](=O)[O-])ccc1Cl | 1.08% | –
Cc1c(C(=O)c2c[nH]n(C)c2=O)ccc(S(C)(=O)=O)c1C1=NOCC1 | 0.0961% [at 42.5 µM] | –
O=S(=O)(O)c1ccccc1O | -0.653% | –
Cc1cccc(N(C)C)c1 | -1.78% | –
OCC1CCC(CO)CC1 (configuration not stated) | 3.95% | –
CCN(CC)S(=O)(=O)c1ccc(C(=O)O)cc1 | 6.09% [at 42.5 µM] | –
NNS(=O)(=O)c1ccc(Oc2ccc(S(=O)(=O)NN)cc2)cc1 | 7.47% | –
O=Cc1ccc(C(=O)O)cc1 | -0.147% | –
CC(C)C1CCC(O)CC1 (configuration not stated) | -13.1% | –
C=CC(C)(CCC=C(C)C)OC(=O)CC (configuration not stated) | -0.586% | –
[O-][n+]1ccc(Cl)cc1 | 0.316% | –
CC(C)CCO | -5.83% | –
O=C(O)CCS | 2.71% | –
Cc1ccc(Nc2ccc(O)c3c2C(=O)c2ccccc2C3=O)cc1 | -3.26% | –
C1=COCCC1 | 3.05% | –
NCCNCCN | – | inactive
CC(=O)N1C[C@H](O)C[C@H]1C(=O)O | -6.6% [at 42.5 µM] | –

biological target: D(2) dopamine receptor (Homo sapiens) (UniProt P14416); assay: Dopamine D2 receptor (DRD2) small molecule antagonists, cell-based qHTS assay (AID 1963595; active means well fitted inhibition curve with a large enough effect in the signal ratio in the repeat runs, with a control signal flat; the % refers to the signal ratio); details: HEK293-DRD2 cAMP HTRF antagonist mode; series mostly up to 92.4 µM; activity change, negative = inhibition: at the top concentration
Method in brief: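 HEK293 cells stably expressing DRD2 were preincubated with 0.1 mM Ro20-1724, then with compound for 10 min at room temperature. Cells were stimulated with 200 nM NKH477 plus 12 nM quinpirole for 30 min, and cAMP was read by HTRF.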

SMILES | activity change, negative = inhibition | Potency
Nc1nc(=O)n([C@@H]2O[C@H](CO)[C@@H](O)[C@@H]2F)cc1I | 15.2% [at 42.5 µM] | –
Cc1cc(C)cc(O)c1 | – | inactive
COc1cc(C(=O)N2CCOCC2)cc(OC)c1OC | 4.54% [at 42.5 µM] | –
CCCO | 4.85% | –
CC12CCC(C1)C(C)(C)C2O (configuration not stated) | -2.54% | –
[O]=[Zr] | 14.8% | –
C1CCC(SSC2CCCCC2)CC1 | -10.3% | –
CCCC[C@H]1CN(CC2CCOCC2)C(=O)OC12CCN(C1(C)CCN(C(=O)c3c(C)ncnc3C)CC1)CC2 | -9.74% | –
Cc1ccccc1S(=O)(=O)O | -0.743% | –
NC(=O)c1ccc(N)cc1 | 10% | –
FC(F)(F)C(Cl)Br (configuration not stated) | – | inactive
CCCCCCCCSCCO | 6.95% | –
Cc1ccccc1C(N)=O | -1.5% | –
CC12CC3CC(C)(C1)CC(N)(C3)C2 | 8.42% [at 42.5 µM] | –
O[C@@H]([C@H](O)[C@H](O)CBr)[C@H](O)CBr | 2.15% | –
CCOc1ccc(N)c([N+](=O)[O-])c1 | 2.43% | –
CC(=O)NCc1c(I)c(NC(C)=O)c(I)c(C(=O)O)c1I | 1.5% [at 42.5 µM] | –
Nc1cc([N+](=O)[O-])ccc1Cl | -1.75% | –
Cc1c(C(=O)c2c[nH]n(C)c2=O)ccc(S(C)(=O)=O)c1C1=NOCC1 | -2.05% [at 42.5 µM] | –
CC(C[N+](C)(C)C)OC(N)=O (configuration not stated) | -3.59% [at 42.5 µM] | –

SMILES | activity change, negative = inhibition | Potency
O=S(=O)(O)c1ccccc1O | -2.74% | –
Cc1cccc(N(C)C)c1 | 2.04% | –
OCC1CCC(CO)CC1 (configuration not stated) | 7.68% | –
C=CCOC(=O)CCCCCC | 6.18% | –
CCN(CC)S(=O)(=O)c1ccc(C(=O)O)cc1 | -5.78% [at 42.5 µM] | –
NNS(=O)(=O)c1ccc(Oc2ccc(S(=O)(=O)NN)cc2)cc1 | -1.94% | –
O=Cc1ccc(C(=O)O)cc1 | -1.28% | –
COCCOCCOCCOCCOC | -0.516% | –
C=C(C)[C@H]1CC=C(C)CC1 | -3.39% | –
CC(C)C1CCC(O)CC1 (configuration not stated) | 0.274% | –
C=CC(C)(CCC=C(C)C)OC(=O)CC (configuration not stated) | -19.2% | –
[O-][n+]1ccc(Cl)cc1 | 0.0256% | –
CC(C)CCO | -10.7% | –
O=C(O)CCS | -11.8% | –
Cc1cc(C)c(N=Nc2c(O)c(S(=O)(=O)O)cc3cc(S(=O)(=O)O)ccc23)cc1C | 0.169% [at 8.38 µM] | –
Cc1ccc(Nc2ccc(O)c3c2C(=O)c2ccccc2C3=O)cc1 | 9.21% | –
C1=COCCC1 | 1.25% | –
NCCNCCN | – | inactive
CC(=O)N1C[C@H](O)C[C@H]1C(=O)O | -0.253% [at 42.5 µM] | –
